Source: PubChem BioAssay (The Scripps Research Institute Molecular Screening Center)
An excerpt weighted towards active compounds, which were near 3.5% of everything screened.
FBW7 activator: activators of human E3 ligase FBW7. Q969H0. AlphaScreen FBW7–phospho-cyclin E peptide binding, activator screen. normalized activity (activation), % at 26.1 µM. 0.13% of 650,000 active; in the data active = normalized activity above about 1.9%;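 also: purified mutant Fbw7 with reduced substrate affinity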
Target sequence (Q969H0 whole entry, looked up): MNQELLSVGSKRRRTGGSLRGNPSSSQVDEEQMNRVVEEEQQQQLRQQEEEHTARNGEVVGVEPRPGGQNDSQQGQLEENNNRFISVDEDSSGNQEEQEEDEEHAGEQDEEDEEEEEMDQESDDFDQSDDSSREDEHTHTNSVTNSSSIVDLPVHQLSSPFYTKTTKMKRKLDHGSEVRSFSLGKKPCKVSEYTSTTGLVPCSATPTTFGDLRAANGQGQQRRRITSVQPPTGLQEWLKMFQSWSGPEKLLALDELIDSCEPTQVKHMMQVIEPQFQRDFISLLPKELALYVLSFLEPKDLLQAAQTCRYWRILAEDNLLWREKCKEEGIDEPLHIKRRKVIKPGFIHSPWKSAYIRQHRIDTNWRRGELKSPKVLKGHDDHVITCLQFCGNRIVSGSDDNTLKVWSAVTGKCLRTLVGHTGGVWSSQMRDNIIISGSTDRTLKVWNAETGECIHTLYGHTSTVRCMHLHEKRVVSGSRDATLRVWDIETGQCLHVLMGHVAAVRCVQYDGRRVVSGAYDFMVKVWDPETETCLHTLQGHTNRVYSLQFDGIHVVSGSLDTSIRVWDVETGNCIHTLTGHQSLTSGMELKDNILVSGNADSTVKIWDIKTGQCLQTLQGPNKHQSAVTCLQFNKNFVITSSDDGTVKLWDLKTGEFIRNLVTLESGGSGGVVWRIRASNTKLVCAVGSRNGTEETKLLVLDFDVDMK
TEAD-YAP inh: TEAD-YAP interaction inhibition; HEK-TIYL cells, TEAD-Gal4/YAP UAS-luciferase luminescence; inhibition, % at 9.12 µM; 1.4% of 640,000 active; in the data active = inhibition above about 32%
GPR151 ag: activators of human GPR151; Q8TDV0; PathHunter beta-arrestin GPR151 cells, luminescence; activation, % at 11.2 µM; 1% of 650,000 active; AID 1508602; in the data active = activation above about 4.9%
MITF inh: blocks human microphthalmia-associated transcription factor; O75030; AlphaScreen MITF homodimerization, bead proximity signal; inhibition, % at 2.6 µM; 0.91% of 650,000 active; in the data active = inhibition above about 50%
Large screens that a line does not name were inactive.

CCOC(=O)c1ccc(NC(=O)/C(=C\c2ccc3c(c2)OCO3)NC(=O)c2ccccc2)cc1	none
Nc1nonc1C(=O)N/N=C\c1ccc(O)c(O)c1	none
COc1ccccc1NC(=O)c1ccccc1NC(=O)c1cc(OC)c(OC)c(OC)c1	TEAD-YAP inh 54.9
NC1=NC(=O)C(CC(=O)Nc2ccc(NC(=O)CC3SC(N)=NC3=O)cc2)S1 (stereo unspecified)	MITF inh 55
COc1ccc2c(c1)CC(C(=O)Nc1ccc(-c3cn[nH]c3)cc1OCCN)CO2 (stereo unspecified)	TEAD-YAP inh 38.1
CCOc1ccc(-n2c(SCC#N)nc3c(sc(=S)n3-c3ccc(C)cc3C)c2=O)cc1	none
O=C(Cn1c(=O)oc2ccccc21)NCCSCc1ccccc1	none
Cc1ccc(O)c(N/C=C/C(=O)c2cccs2)c1	TEAD-YAP inh 54
CN(C)CCNS(=O)(=O)c1ccc(Sc2nnnn2-c2ccccc2)c([N+](=O)[O-])c1	TEAD-YAP inh 84
CC(=O)Nc1ccc(NC(=O)CSc2nnc(-c3ccncc3)n2C)cc1	none
Cc1ccc2nc(-c3ccc(OC(=O)c4cccc(I)c4)cc3)sc2c1	TEAD-YAP inh 84
CC(C)CC(NC(=O)c1ccccc1)C(=O)OCC(=O)c1ccccc1 (stereo unspecified)	none
O=C1CCCN1CCn1cnc2c(NCCO)nc(-c3cccs3)nc21	none
O=C(Nc1ccc2oc(-c3cc(Br)ccc3Cl)nc2c1)c1cccc2ccccc12	none
CCN(CC)C(=O)CSc1nc2n[nH]c(C)c2c(=N)n1-c1ccc(Oc2ccccc2)cc1	TEAD-YAP inh 42
Cc1ccc(/C=C2/SC(=S)N(c3ccc(O)c(C(=O)O)c3)C2=O)o1	MITF inh 83
C(=N\Nc1ccc2ccccc2n1)/c1cccnc1	TEAD-YAP inh 75
CCN(CC)C(=O)C1CCCN(C(=O)c2cc(COc3ccc4ncccc4c3)on2)C1 (stereo unspecified)	none
CCN1CCN(Cc2c(O)ccc3c(=O)c(-c4ccccc4Cl)coc23)CC1	none
CCOc1cc(C(=O)NC(C)c2ccccc2)cc(OCC)c1OCC (stereo unspecified)	none
O=S(=O)(c1ccccc1)n1c(SCc2cccc(Br)c2)nc2ccccc21	none
Cc1ncn(-c2ccc(Nc3ncc(C)c(Nc4ccccc4C(N)=O)n3)cc2)n1	TEAD-YAP inh 87.5
COc1ccc(C=C2C(=O)NC(=S)NC2=O)c(OC)c1OC	none
O=c1cc(-c2ccc(O)c(O)c2)oc2cc(O)c(C3OC(CO)C(O)C(O)C3O)c(O)c12 (stereo unspecified)	MITF inh 73.7
O=C(COc1ccccc1Br)NC1CCCCC1	none
COc1cc(/C=C/C(=O)c2ccc(F)cc2)cc(OC)c1OC	none
O=C1c2ccccc2C(=O)N1CCNCCN1C(=O)c2ccccc2C1=O	none
CCCNC(=O)C1CCN(c2ccc(Nc3ccc4ncccc4c3)nn2)CC1	none
Cc1cc(C(=O)Nc2ccc(S(=O)(=O)N3CC(C)CC(C)C3)cc2)ccc1[N+](=O)[O-] (stereo unspecified)	none
O=C1NC(c2ccc(-c3ccccc3)cc2)Nc2ccccc21 (stereo unspecified)	TEAD-YAP inh 40
Cc1cc2nc(C3CCCN3C(=O)CN3CCCCC3)[nH]c2cc1C (stereo unspecified)	none
Cc1ccc(-n2cc(-c3ccccc3)c3c(NCc4ccccc4)ncnc32)cc1	none
OCCNc1nc(Nc2ccncn2)nc2c1ncn2-c1ccsc1	TEAD-YAP inh 36
COc1ccc2[nH]c(=O)c(CN(Cc3cccnc3)C(=O)Nc3ccc(F)cc3)cc2c1	TEAD-YAP inh 46
COC(=O)c1cc(Nc2cc(OC)cc(OC)c2)c2cc(C)ccc2n1	TEAD-YAP inh 41
O=C(Nc1ccc(Cl)cc1)c1cc2ccccc2cc1NS(=O)(=O)c1ccccc1	TEAD-YAP inh 53
O=C(Nc1ccc2oc(-c3cccc(F)c3)nc2c1)c1cc([N+](=O)[O-])ccc1Cl	TEAD-YAP inh 37.0
CCn1c(=O)c2c(nc3n(-c4ccc(Br)cc4)c(C)c(C)n23)n(C)c1=O	none
CCOCCn1cnc2sc(C(=O)Nc3cnc4ccccc4c3)c(C)c2c1=O	TEAD-YAP inh 79
CC1=CC(C)(C)N(C(=O)Nc2ccc(Cl)cc2)c2ccc(C)cc21	none
CCOC(=O)c1c(C)oc2ccc(NS(=O)(=O)c3ccc(C)cc3)cc12	TEAD-YAP inh 34
Cc1ccc(NC(=O)c2c(-c3c(Cl)cccc3Cl)noc2C)cc1C	none
COc1cccc(N2C(=O)/C(=C/c3cccs3)C(=O)NC2=S)c1	none
CCC(C)(C)c1ccc(OCC(=O)Nc2cccc(C(=O)O)c2)cc1	TEAD-YAP inh 38
